# Data from PubChem BioAssay (NCI).
# This is part of a sample that, as a whole, favours compounds with a hit. Of some 79,000 tested, about 15% had one in any assay. Unmarked numbers belong to inactive results. The source made the active and inactive calls. Cut-off read from the data, not from the text of the source: active = growth inhibition above about 70%; inactive = the rest.
# Test: NCI Yeast Anticancer Drug Screen. Data for the mec2-1 strain (AID 157)
# Details: S. cerevisiae mec2-1 strain, at 1.2 µM, active compounds read high
# Outline: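 Growth inhibition is read against vehicle-treated controls after compound exposure of the mec2-1 yeast strain, which is defective in DNA damage repair or cell cycle control.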
row,Compound,growth inhibition
1,O=C(O)c1ccccc1.[Ag],89% (active)
2,CC(=O)[O-].O=C([CH-]C(=O)c1ccccc1)c1ccccc1.O=C([CH-]C(=O)c1ccccc1)c1ccccc1.[Sm+3],-2%
3,C=C[C@H]1CN2CC[C@H]1C[C@@H]2[C@@H](O)c1ccnc2ccccc12,-1%
4,[Pt].c1ccc(P(CCP(c2ccccc2)c2ccccc2)CCP(c2ccccc2)c2ccccc2)cc1,-27%
5,CC12CCC(C1)C(C)(C)C2OC(=O)c1ccccc1N (configuration not stated),-1%
6,OC1(c2ccccc2)CC2CCC(C1)N2CCCC(O)(c1ccccc1)c1ccccc1 (configuration not stated),0%
7,COC(=O)C(F)C(Br)C(=O)OC (configuration not stated),20%
8,CCCCCCCCCC[Se]C#N,1%
9,CNCC(O)c1ccc(O)c(O)c1.[Pt].c1ccc([PH+](c2ccccc2)c2ccccc2)cc1.c1ccc([PH+](c2ccccc2)c2ccccc2)cc1,3%
10,Cc1ccc(P(c2ccc(C)cc2)c2ccc(C)cc2)cc1,-3%
11,CC1CC(C)CC(C)C(O)/C(C#N)=C/C=C/CC(C2CCCC2C(=O)O)OC(=O)CC(O)C(C)C1 (configuration not stated),96% (active)

# Same assay, conditions: S. cerevisiae mec2-1 strain, at 3.7 µM, active compounds read high
row,Compound,growth inhibition
1,O=C(O)c1ccccc1.[Ag],101% (active)
2,CC(=O)[O-].O=C([CH-]C(=O)c1ccccc1)c1ccccc1.O=C([CH-]C(=O)c1ccccc1)c1ccccc1.[Sm+3],5%
3,C=C[C@H]1CN2CC[C@H]1C[C@@H]2[C@@H](O)c1ccnc2ccccc12,3%
4,[Pt].c1ccc(P(CCP(c2ccccc2)c2ccccc2)CCP(c2ccccc2)c2ccccc2)cc1,-14%
5,CC12CCC(C1)C(C)(C)C2OC(=O)c1ccccc1N (configuration not stated),-2%
6,OC1(c2ccccc2)CC2CCC(C1)N2CCCC(O)(c1ccccc1)c1ccccc1 (configuration not stated),1%
7,COC(=O)C(F)C(Br)C(=O)OC (configuration not stated),73% (active)
8,CCCCCCCCCC[Se]C#N,4%
9,CNCC(O)c1ccc(O)c(O)c1.[Pt].c1ccc([PH+](c2ccccc2)c2ccccc2)cc1.c1ccc([PH+](c2ccccc2)c2ccccc2)cc1,6%
10,Cc1ccc(P(c2ccc(C)cc2)c2ccc(C)cc2)cc1,-2%
11,CC1CC(C)CC(C)C(O)/C(C#N)=C/C=C/CC(C2CCCC2C(=O)O)OC(=O)CC(O)C(C)C1 (configuration not stated),98% (active)
